Here are results for 106 compounds from ChEMBL document CHEMBL4513216, “Probing the Open Global Health Chemical Diversity Library for Multistage-Active Starting Points for Next-Generation Antimalarials” (ACS Infect Dis, 2020).

About 8,600 (12%) of roughly 69,000 compounds showed an effect of 50% or more. The list comes from a sample in which strong results are over-represented; it also holds similar structures and randomly drawn compounds.

In this assay the test system is Plasmodium berghei. Nature of the assay: Screen against P. berghei liver stage (PbLuc), transformed with Luciferase, at 10uM. In kind it is functional, HepG2. The note with it: tested at 10 uM.
For `CC(C)CC(=O)N1CCCC1c1ccsc1` (stereo unspecified), the INHIBITION was -8.66%. Turning to `Cn1cc([C@@H]2CN(S(=O)(=O)c3cccs3)C[C@H]2N)c2ccncc21`, the INHIBITION worked out at 41.9%. Next, `c1cnc(OCc2nnc3n2CCN(CC2CCOCC2)C3)nc1`: 6.66%.

With `COC[C@H]1CC[C@H]2[C@H](CCN2C(=O)c2ccncc2F)O1`, the INHIBITION stood at 8.52%. Take `CC(C)c1ncc(Cl)c(C(=O)N2CCN(C3CC3)CC2)n1`: the INHIBITION was determined as 40.7%. Then `COc1ccc(CN2CCn3c(CO)nnc3C2)cc1CN1CCCC1`, with 44.8%; and `CCn1ccc(NC(=O)C2CCC(=O)N2Cc2ccc(C)o2)n1` (stereo unspecified), with -20.8%; and `CC1(C)OC(=O)N(CCCOc2ccc(F)cc2)C1=O`, with 10.7%. Next, `Cc1cccc(=O)n1CCCNc1nc(N(C)C)nc2c1CCNC2`: 10.9%; `Cn1nnc(NCc2ccccc2OCc2ccc(Cl)cc2)n1`: 4.07%; `Cc1cc2nc(C(C)C)cc(NCCc3cccn3C)n2n1`: 39.5%.

On to `CNC(=O)[C@H]1C[C@@H]2CCN(Cc3ccc4c(c3)OCO4)C[C@@H]2O1`, for which the INHIBITION turned out to be -9.18%. Next, `Cc1nc(C)c(C(=O)NCC(c2ccccc2Cl)N2CCOCC2)s1` (stereo unspecified): 62.3%; `CC(C)(C)n1cc(CNC2CCN(C(=O)c3ccoc3)CC2)cn1`: 1.75%.

With `O=C(C1CCC1)N1CCCC(c2cccc(-n3ccnc3)n2)C1` (stereo unspecified), the INHIBITION came out at 29.3%. Next, `Cc1oc(C(=O)O)cc1S(=O)(=O)Nc1cc(F)ccc1F`: 21%; `CCCS(=O)(=O)N1CCN(c2ccnc(N3CCCC3)n2)CC1`: 30.1%; `Cc1cc(C(F)(F)F)nn1CCCNC(=O)C1CCCC1`: 43.2%. Next, `COc1ccc(CS(=O)(=O)CC(=O)NCc2ccccc2F)cc1F`: 40.3%; `O=C1CCN(C(=O)c2csc(-c3ccc(C(F)(F)F)cc3)n2)CCN1`: -1.26%; `O=C(c1ccccn1)N1C[C@H]2CCC[C@@]2(COCC2CCOCC2)C1`: 45.1%.

On to `O=C(NCCCn1nc2ccccn2c1=O)NCC(C1CC1)C1CC1`, for which the INHIBITION turned out to be -20%. Consider `O=C(O)c1ccc(N2CCC(Oc3ccc(Cl)cc3)CC2)nc1`, for which the INHIBITION is recorded as 29.4%. Next, `CCn1cnc(NC(=O)N2CCC(c3ccc(F)cc3)C2)n1` (stereo unspecified): 31.6%. Then `CC(NCCN1CCC(N(C)C)CC1)c1ccc(F)cc1N(C)C` (stereo unspecified), with 40.6%; and `CNC(=O)c1ccc(OC)c(NCc2noc(-c3ccsc3)n2)c1`, with -48.5%; and `CCCc1nc(C(=O)NC(COC)c2ccnn2C)cs1` (stereo unspecified), with 16.3%. Then `Cc1c2ncn(CC(=O)N(C)C)c(=O)c2nn1C`, with 0%; and `O=C(NCC1CC1)c1cc2c(s1)CCN2C(=O)c1cccnc1`, with -26.1%.

As to `Cc1cc(C)n(CCCC(=O)N2CCc3ncc(Cl)cc3C2)n1`, the INHIBITION is on record as -50.2%. Next, `CN(C)CC1CN(Cc2coc(-c3cccs3)n2)CCO1` (stereo unspecified): 32.8%; `Cc1nc(NC2CCN(C(=O)C3CC3)CC2)c2cnn(C)c2n1`: -25.2%. Then `CN(C)c1cc(C2CCCN(S(=O)(=O)c3cn[nH]c3)C2)ccn1` (stereo unspecified), with 85.7%; and `O=C(NCCn1nc(C2CCNC2)c2cccnc21)c1ccccc1` (stereo unspecified), with -11.7%; and `Cc1cccc(NC(=O)C2CSc3ncc(C)c(=O)n3C2)n1` (stereo unspecified), with 6.83%. In the case of `O=C(CCC1CCCN(S(=O)(=O)C2CC2)C1)Nc1ccc(Cl)cc1` (stereo unspecified), the INHIBITION is reported as 28%. With `CSC(C)C(=O)N(C)CCCc1cc(-c2ccccc2)no1` (stereo unspecified), the INHIBITION came out at 57.75%. For the compound `CCN(Cc1ccncc1)C1CCCN(Cc2ccc(F)cc2OC)C1` (stereo unspecified), the INHIBITION is recorded as 25.5%. Next, `O=C(c1c[nH]c(=O)[nH]1)N1CCc2ccccc21`: 90.7%; `O=C(NCCNc1cnccn1)N1CCCC(N2CCCC2)C1` (stereo unspecified): 37.4%; `O=C(CC1COCCN1S(=O)(=O)c1ccccc1)NCc1ccccn1` (stereo unspecified): 68.5%.

As to `O=C(NCCCN1CCOCC1)c1ccn(COc2ccc(F)cc2)n1`, the INHIBITION is listed as -41.2%. Next, `CCC[C@@H]1CN(C(=O)c2cnc3ccccc3c2)C[C@H]1NS(C)(=O)=O`: 51.1%; `Cc1ccc(N2CCCc3sc(C(=O)NCCC#N)nc32)nn1`: 35.8%; `CC(C)N1CCc2ncn(C)c2C1C(=O)N1CCOCC1` (stereo unspecified): 29%. Next, `Cc1csc(N2CCCN(c3cc(C)nc(C)c3C#N)CC2)n1`: 91.9%; `CN(C)S(=O)(=O)CCCN1CCc2c(ncn2C2CC2)C1`: 33.7%. Turning to `NC(=O)CN(Cc1ncc(-c2ccc(F)cc2)o1)C1CCCC1`, the INHIBITION worked out at -13.6%. Then `CN(C)Cc1ccnc(NS(=O)(=O)Cc2cccc(F)c2)c1`, with 27%; and `OC(c1ccccc1)c1cn(C2CCN(Cc3nccs3)CC2)nn1` (stereo unspecified), with 18.5%. Regarding `COCCN1CCCCC12CC(=O)N(c1ccccc1OC)C2` (stereo unspecified), the INHIBITION came out at 93.7%. Then `Cc1cccc(CN(Cn2nc(C)c3c(C)onc3c2=O)C2CC2)c1`, with -18.9%. Next, `Cc1cnn(CC2CN(Cc3nc(C)no3)CCO2)c1` (stereo unspecified): 4.71%. Next, `Cc1ccc(-n2cc(C)cn2)c(NC(=O)NC2(C)CCOC2)c1` (stereo unspecified): 56.3%; `Cc1csc(C(=O)NCCN2CCC(c3cccs3)CC2)c1`: 68.2%. For the compound `CC(C)c1nccc(CN2CCCC(O)(CN(C)C)C2)n1` (stereo unspecified), the INHIBITION came to 7.92%. As for `C[C@@H]1CN(CCOc2ccc(F)cc2)CC[C@@]1(O)C1CCOCC1`, the INHIBITION is reported as 28.8%. Next, `O=C1OCCCN1Cc1nc(-c2ccc(N3CCCCC3)cc2)no1`: 55.5%; `c1cnc(NCC2Cn3nnc(-c4ccoc4)c3CO2)nc1` (stereo unspecified): 25.2%; `c1ccc(CCN2CCN(c3ccc4nncn4n3)CC2)nc1`: 20.1%. Next, `N#Cc1ncn(CC(=O)Cc2c(F)cccc2Cl)n1`: 26.8%; `CC(O)CN(C)c1cc(C(F)(F)F)nc(-c2cccnc2)n1` (stereo unspecified): 16.6%; `CN(Cc1nc(Cc2cccc(C(F)(F)F)c2)no1)C1CCOCC1`: 22.1%.

On to `Cc1c[nH]nc1C1CN(c2ncccn2)CCO1` (stereo unspecified), for which the INHIBITION is 14.575%. Next, `O=C(NCCCN1CCOCC1)c1cc(-c2ccco2)[nH]n1`: -26.5%; `Cc1noc(CNc2ccc(OC(F)F)cc2OC(F)F)n1`: -29.9%; `CCN(CC)C1CCN(c2ncnc3c2CCN(C(=O)C2CC2)C3)C1` (stereo unspecified): 64.5%.

For the compound `CC(NCCCc1cnn(C)c1)c1ccc(Br)s1` (stereo unspecified), the INHIBITION worked out at 45.7%. Consider `O=C(N1CCCC1)C1(Cc2ccc(-c3cccs3)cc2)CCNC1` (stereo unspecified), for which the INHIBITION came out at 50.9%. Turning to `COCCC1(CO)CCCN(C(=O)c2cccnc2OC)C1` (stereo unspecified), the INHIBITION came to 43.4%.

Consider `O=C(N1CCCC1)N1CCN(CC2CC2)c2ncccc2C1`, for which the INHIBITION worked out at 20.5%. Regarding `CN(C)c1ncccc1CNc1cc(N2CCCC2CO)ncn1` (stereo unspecified), the INHIBITION was 26.4%.

As for `O=C1CC2(CCN(Cc3ccco3)C2)CN1c1ccc2c(c1)OCO2` (stereo unspecified), the INHIBITION amounted to 78.8%. In the case of `COc1ccc(C[C@H]2CN(C(=O)c3cc(C)no3)CC[C@H]2OC)cc1`, the INHIBITION came out at -22.1%. `NCC1CCCCN1Cc1cc(O)c2cccc(F)c2n1` (stereo unspecified): the INHIBITION came to 44.7%. Regarding `O=C(CCc1ccncc1)NCCOc1ncc(Cl)cc1Cl`, the INHIBITION is listed as 3.87%. Then `O=C(NC1CC1)[C@H]1C[C@@H]2CCN(Cc3ccc4c(c3)OCO4)C[C@@H]2O1`, with 61.1%; and `COCC1CCN(CCCc2cn[nH]c2)CC1`, with 30.8%; and `CCc1noc(C(C)Sc2nnc(C3CC3)n2CC(N)=O)n1` (stereo unspecified), with 29%.

With `OCCCN1CCCC1c1nc(Cc2ccc(F)cc2)no1` (stereo unspecified), the INHIBITION was 14.9%. `CCn1c(CN(C)C(=O)c2ccc(N(C)C)nc2)nc2ccccc21`: the INHIBITION came to -17.4%. Next, `CC(C)(C)c1nc(CN2CCCC2Cn2cncn2)no1` (stereo unspecified): -38%; `Cc1ccc(C(=O)N2CCOCC3(CCN(C4CCOCC4)C3)C2)o1` (stereo unspecified): 14.1%; `Cc1nn(-c2ncnc3[nH]cnc23)c2c1C(CC(C)C)CC(=O)N2` (stereo unspecified): -4.35%.

As to `Cc1cc(C)n(CC2CN(Cc3ccc4c(c3)OCCO4)CCO2)n1` (stereo unspecified), the INHIBITION is 14.3%.

`Cc1nc(Cn2c(=O)cnc3ccccc32)n(C)n1`: the INHIBITION came to 17.6%. Then `Cc1nc2ccccc2c(=O)n1CCCC(=O)N1CCNC(=O)CC1`, with 4.37%; and `CC(C)NC(=O)N1CCC(c2nnc3ccc(C(=O)N(C)C)cn23)C1` (stereo unspecified), with -7.24%; and `Cc1ccc(C(=O)NC2CCN(S(C)(=O)=O)CC2)c(=O)[nH]1`, with 47.7%. For the compound `COCCN1CCC(CN(CC2CCCO2)C(=O)Cn2cccn2)CC1` (stereo unspecified), the INHIBITION was 15.4%. Regarding `Cn1cc(CN2CCn3cc(CNC(=O)CC4CC4)nc3C2)cn1`, the INHIBITION is recorded as 33.4%. Next, `NC(=O)c1cccc(CNCC=Cc2ccccc2)c1`: 17.1%; `CCCN1CCC(NC(=O)c2ccnc(SCC)c2)CC1`: 49.7%; `Cn1nc(COCC2CC2)c2c1CCN(Cc1ccco1)C2`: -12.2%.

Take `Cc1cc(S(=O)(=O)N(CC(N)=O)CC(C)C)ccc1Br`: the INHIBITION was 60.3%.

As to `CNC(=O)C1(CCCc2ccccn2)CN(Cc2nccn2C)C1`, the INHIBITION is given as -40.1%.

`Nc1nc(N)c2c(n1)OC1(CCN(C(=O)CC3CCNCC3)CC1)C2`: the INHIBITION amounted to -13.13%. Then `COc1cccc(CNCc2ccc(NC(=O)NC(C)C)cc2)c1`, with 29.4%. Then `Cc1cnn(CC2CN(Cc3ccc(C(N)=O)cc3)CCO2)c1` (stereo unspecified), with 37.4%; and `CCCC(=O)NCC1CCCN(Cc2cc(C)c(C)o2)C1` (stereo unspecified), with 54.4%; and `Cc1noc(C)c1C(=O)N(C)C(C)c1cccnc1` (stereo unspecified), with 79%. Next, `NC(=O)c1ccc(OCC(=O)N2CCCC(n3cccn3)C2)cc1` (stereo unspecified): -25.9%; `Cc1nc(-c2c(C)noc2C)cc(C2CCN(CC(=O)N(C)C)CC2)n1`: 13.8%; `CS(=O)(=O)NCCN(CCCO)C1CCc2ccccc21` (stereo unspecified): 51.7%. `COc1ccc(C2Nc3cc(Cl)ccc3C3=NCCN32)cc1OC` (stereo unspecified): the INHIBITION stood at 72.8%. As to `CCOC(=O)CC(C)Nc1nc(C(C)(C)C)nc2c1cnn2C` (stereo unspecified), the INHIBITION is 46.4%.
